Results filed as inconclusive are left out. Active and inactive are the calls of the source. How the source made its calls, unless noted: active means hit-call score of the fitted dose curve at least 0.9, where 1 is the maximum; inactive means score below 0.9.
Assays:
[1] = biological target: Steroid hormone receptor ERR1 (Homo sapiens) (UniProt P11474); assay: ATG_ERRa_TRANS: Attagene TRANS-FACTORIAL HepG2 Assay for human Estrogen-Related Receptor alpha (ERRa) (AID 2282971; active means hit-call score of the fitted dose curve at least 0.9, where 1 is the maximum); conditions: HepG2 Attagene TRANS reporter, ERRa transactivation
Chain of Steroid hormone receptor ERR1 (Homo sapiens) (P11474 whole entry, looked up, the tested form may be a part): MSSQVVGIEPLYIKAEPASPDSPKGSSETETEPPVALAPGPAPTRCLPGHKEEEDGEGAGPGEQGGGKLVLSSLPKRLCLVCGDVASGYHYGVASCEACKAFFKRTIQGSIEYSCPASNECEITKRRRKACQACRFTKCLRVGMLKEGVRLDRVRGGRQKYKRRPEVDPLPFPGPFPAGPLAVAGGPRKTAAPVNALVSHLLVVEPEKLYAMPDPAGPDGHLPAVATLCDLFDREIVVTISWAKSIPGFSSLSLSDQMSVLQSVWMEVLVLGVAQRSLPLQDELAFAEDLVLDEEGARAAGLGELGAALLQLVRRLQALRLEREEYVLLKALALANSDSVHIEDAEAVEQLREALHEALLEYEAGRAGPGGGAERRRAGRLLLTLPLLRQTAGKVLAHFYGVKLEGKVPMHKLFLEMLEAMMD
Summary of the method: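 Reporter transcripts from ERRa-Gal4 chimera activity measured in transiently transfected human HepG2 cells 24 hours after dosing, using RT-PCR with 6-FAM primer extension, HpaI digestion and capillary electrophoresis; DMSO is baseline.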

[2] = CCTE_Mundy_HCI_Cortical_Synap_Neur_Matur_NeuriteSpotCountPerNeuriteLength: CCTE's Synaptogenesis and Neurite Maturation Assay in rat cortical cells for Neurite Spot Count per Neurite Length, Mundy Lab (AID 2284210)
Summary of the method: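 Rat primary cortical cultures, glia arrested with AraC at DIV 5, were dosed with media change at DIV 7 and fixed at DIV 12. Synaptophysin puncta per MAP2-labelled neurite length were quantified by high-content imaging versus DMSO.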

[3] = CCTE_Mundy_HCI_Cortical_Synap_Neur_Matur_BPCount: CCTE's Synaptogenesis and Neurite Maturation Assay in rat cortical cells for Branch Point Count, Mundy Lab (AID 2284211)
Summary of the method: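 Rat primary cortical cultures, AraC added DIV 5; chemicals dosed DIV 7 through DIV 12. Fixed cells stained for MAP2, synaptophysin and Hoechst; neurite branch points counted by automated high-content imaging, fitted relative to DMSO.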

[4] = CCTE_Mundy_HCI_Cortical_NOG_NeuriteCount: CCTE's Neurite Outgrowth Assay in rat cortical cells for Neurite Count, Mundy Lab (AID 2284212);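 further: cells fixed about two days after chemical exposure began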
Summary of the method: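 Neurite number per cell from high-content imaging of betaIII-tubulin immunostaining, with Hoechst nuclear counterstain.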

[5] = CCTE_Mundy_HCI_Cortical_NOG_NeuriteLength: CCTE's Neurite Outgrowth Assay in rat cortical cells for Neurite Length, Mundy Lab (AID 2284213);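 further: neurites imaged about 48 to 50 h after chemical exposure began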
Summary of the method: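 Neurite length was read by high-content imaging of βIII-tubulin-labelled neurites in rat primary cortical cultures. Activity was fitted relative to DMSO.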

[6] = CCTE_Mundy_HCI_Cortical_Synap_Neur_Matur_NeuriteLength: CCTE's Synaptogenesis and Neurite Maturation Assay in rat cortical cells for Neurite Length, Mundy Lab (AID 2284214)
Summary of the method: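 Rat cortical neurons, AraC at DIV 5; compound + media change DIV 7, end DIV 12 (288.33 h). Fix, MAP2/synaptophysin/Hoechst immunostain, automated HCI of neurite length vs DMSO.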

[7] = CCTE_Mundy_HCI_Cortical_Synap_Neur_Matur_NeuriteSpotCountPerNeuron: CCTE's Synaptogenesis and Neurite Maturation Assay in rat cortical cells for Neurite Spot Count per Neuron Count, Mundy Lab (AID 2284215)
Summary of the method: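 High-content imaging counts synaptophysin puncta along MAP2-labelled neurites per neuron after chemical exposure of rat cortical cells from DIV 7 to termination at DIV 12 (AraC added DIV 5). Loss of signal relative to DMSO.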

[8] = CCTE_Mundy_HCI_hN2_NOG_NeuriteCount: CCTE's Neurite Outgrowth Assay in human hN2 cells for Neurite Count, Mundy Lab (AID 2284219; active means hit-call score of the fitted dose curve at least 0.9, where 1 is the maximum)
Summary of the method: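 In this morphology assay, hNP1-derived neurons received test chemical 2 h post-plating and were fixed two days later in warm paraformaldehyde/sucrose containing Hoechst 33342. Neurites, labelled by rabbit anti-βIII-tubulin (1:800) and Alexa Fluor-488 (1:500), were counted automatically.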

[9] = CCTE_Mundy_HCI_hN2_NOG_NeuriteLength: CCTE's Neurite Outgrowth Assay in human hN2 cells for Neurite Length, Mundy Lab (AID 2284220; active means hit-call score of the fitted dose curve at least 0.9, where 1 is the maximum)
Summary of the method: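 Using βIII-tubulin immunofluorescence and Hoechst nuclear counterstain, this component quantifies neurite length in hNP1-derived neurons.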

[10] = CCTE_Mundy_HCI_hN2_NOG_NeuronCount: CCTE's Neurite Outgrowth Assay in human hN2 cells for Neuron Count, Mundy Lab (AID 2284221; active means hit-call score of the fitted dose curve at least 0.9, where 1 is the maximum)
Summary of the method: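 Read-out is the number of betaIII-tubulin-positive neurons imaged by automated high-content analysis, with DMSO as negative control.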

[11] = CCTE_Mundy_HCI_Cortical_Synap_Neur_Matur_NeuriteCount: CCTE's Synaptogenesis and Neurite Maturation Assay in rat cortical cells for Neurite Count, Mundy Lab (AID 2284222)
Summary of the method: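 Rat cortical neurons, 96-well; AraC DIV 5; chemical + media change DIV 7; end DIV 12. Fix PFA/Hoechst, anti-MAP2 + anti-synaptophysin IF. HCI neurite count vs DMSO baseline.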

[12] = CCTE_Mundy_HCI_Cortical_Synap_Neur_Matur_CellBodySpotCount: CCTE's Synaptogenesis and Neurite Maturation Assay in rat cortical cells for Cell Body Spot Count, Mundy Lab (AID 2284223)
Summary of the method: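 High-content imaging counts synaptophysin puncta on neuronal cell bodies per neuron after MAP2/synaptophysin immunostaining. Rat primary cortical cells, glia arrested with AraC at DIV 5, were exposed DIV 7–12; signal decrease measured against DMSO.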

[13] = CCTE_Mundy_HCI_hNP1_Pro_ResponderAvgInten: CCTE's Proliferation Assay in human neuroprogenitor cells, Mundy Lab (AID 2284224; active means hit-call score of the fitted dose curve at least 0.9, where 1 is the maximum;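 further: human neural progenitor cells hNP1 derived from WA09 embryonic stem cells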)
Summary of the method: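 Human neuroprogenitors (hNP1, WA09 lineage) receive test chemical after 40 to 44 hours of attachment. A four-hour BrdU pulse begins twenty hours later, followed by fixation and high content imaging; signal is referenced to DMSO controls.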

[14] = CCTE_Mundy_HCI_Cortical_NOG_NeuronCount: CCTE's Neurite Outgrowth Assay in rat cortical cells for Neuron Count, Mundy Lab (AID 2284236; active means hit-call score of the fitted dose curve at least 0.9, where 1 is the maximum;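 further: neurons counted by imaging betaIII-tubulin and Hoechst stained cortical cells; cells exposed to compound for about 48 hours before fixation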)
Summary of the method: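 Read-out: neuron number by high-content imaging of betaIII-tubulin (Alexa Fluor-488) and Hoechst-labelled rat primary cortical cells.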

[15] = CCTE_Mundy_HCI_Cortical_NOG_BPCount: CCTE's Neurite Outgrowth Assay in rat cortical cells for Branch Point Count, Mundy Lab (AID 2284237);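 further: branch points counted about two days after chemical exposure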
Summary of the method: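 Measured 50.33 h after dosing, this morphology endpoint uses rat primary cortical cultures labelled for betaIII-tubulin. Branch points are quantified by high-content imaging, with DMSO as negative control and baseline.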

[16] = CCTE_Mundy_HCI_hNP1_CellTiter: CCTE's Cell Titer-Glo 2 Assay in human neuroprogenitor cells for Viability, Mundy Lab (AID 2284241; active means hit-call score of the fitted dose curve at least 0.9, where 1 is the maximum;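 further: a hit is a drop in ATP luminescence versus DMSO meaning reduced viability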)
Summary of the method: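 Measures ATP content in human neural progenitors derived from WA09 embryonic cells. Read-out at 26.5 hours after dosing, with DMSO serving as the negative control and baseline.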

[17] = CCTE_Mundy_HCI_Cortical_Synap_Neur_Matur_NeuronCount: CCTE's Synaptogenesis and Neurite Maturation Assay in rat cortical cells for Neuron Count, Mundy Lab (AID 2284242; active means hit-call score of the fitted dose curve at least 0.9, where 1 is the maximum;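 further: hits reduce neuron count versus DMSO baseline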)
Summary of the method: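 Neuron number was scored by automated high-content imaging of Hoechst- and MAP2-labelled rat primary cortical cells. Glial growth was arrested with AraC at DIV 5, compounds were applied from DIV 7, and cultures ended at DIV 12.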

Measured: AC50

CN(C)N=Nc1ccccc1
inactive: [1]

CNCCC(Oc1ccc(C(F)(F)F)cc1)c1ccccc1 (configuration not stated)
inactive: [12] | [13]
active: [2] 12 µM | [3] 6.57 µM | [4] 14.7 µM | [5] 12.2 µM | [6] 6.03 µM | [7] 8.96 µM | [8] 12.3 µM | [9] 12.9 µM | [10] 11 µM | [11] 11.6 µM | [14] 16 µM | [15] 10.9 µM | [16] 20.7 µM | [17] 5.97 µM
